Records with an inconclusive call do not appear. Entries that show only a call come without a potency. The source made the active and inactive calls. Calls follow the shape of the full dose curve.
Assay: Validation screen for inhibitors of Lassa infection (AID 463096)
Details: Lassa virus infection, cell-based; series mostly up to 46.1 µM
Potency is read from the fitted curve at half-maximal effect.

Structure (SMILES)	Potency
Cc1ccc(/C(=C\CN2CCCC2)c2ccccn2)cc1	inactive
C(=C\c1ccccc1)/CN1CCN(C(c2ccccc2)c2ccccc2)CC1	inactive
COc1cc2c(cc1OC)-c1cc(=Nc3c(C)cc(C)cc3C)n(C)c(=O)n1CC2	inactive
COC(=O)C1=C(C)NC(C)=C(C(=O)OC)C1c1ccccc1[N+](=O)[O-]	inactive
O=C(O)CP(=O)(O)O	inactive
OC(CN1CCC(Cc2ccc(F)cc2)CC1)c1ccc(Cl)cc1 (centres undefined)	inactive
CCN(CC)CC(=O)Nc1c(C)cccc1C	inactive
NS(=O)(=O)c1cc2c(cc1Cl)NC(C1CC3C=CC1C3)NS2(=O)=O (centres undefined)	inactive
Fc1ccc(C(c2ccc(F)cc2)N2CCN(C/C=C/c3ccccc3)CC2)cc1	inactive
C[C@]12C=CC(=O)C=C1CC[C@H]1[C@@H]3C[C@@H](O)[C@](O)(C(=O)CO)[C@@]3(C)C[C@H](O)[C@@]12F	inactive
NCCc1cnc[nH]1	inactive
CCn1ccnc1CC1COc2ccccc2O1 (centres undefined)	inactive
c1cc(CN2CCCCC2)cc(OCCCNc2nc3ccccc3s2)c1	inactive
NCCc1ccc(O)c(O)c1	inactive
CC(C)NCC(O)COc1ccc(COCCOC(C)C)cc1 (centres undefined)	inactive
C[C@]12CCC(=O)C=C1CC[C@@H]1[C@@H]2C(=O)C[C@@]2(C)[C@H]1CC[C@]2(O)C(=O)CO	inactive
c1ccc([C@H]2CN3CCSC3=N2)cc1	inactive

Structure (SMILES)	Potency
C[N+](C)(C)CCOC(=O)CCC(=O)OCC[N+](C)(C)C	inactive
Cc1ccc(N(CC2=NCCN2)c2cccc(O)c2)cc1	inactive
CN(C)CCN(Cc1cccs1)c1ccccn1	inactive
CCNC(=O)N1CCN(CCCC(c2ccc(F)cc2)c2ccc(F)cc2)CC1	inactive
CCc1cccc2c3c([nH]c12)C(CC)(CC(=O)O)OCC3 (centres undefined)	inactive
CNC[C@H](O)c1ccc(O)c(O)c1	inactive
Cc1[nH]c(=O)c(C#N)cc1-c1ccc2nccn2c1	inactive
Nc1c2c(nc3ccccc13)CCCC2O (centres undefined)	inactive
COc1nc(C)nc(Cl)c1NC1=NCCN1	inactive
O=C(c1ccc(F)cc1)C1CCN(CCn2c(=O)[nH]c3ccccc3c2=O)CC1	inactive
CN(C)CCOC(c1ccccc1)c1ccccc1	inactive
OCCN1CCN(CCCN2c3ccccc3C=Cc3ccccc32)CC1	inactive
O=C(CCNNC(=O)c1ccncc1)NCc1ccccc1	inactive
Cc1cc(C(C)(C)C)cc(C)c1CC1=NCCN1	inactive
C[n+]1cc2c3c(ccc2c2ccc4cc5c(cc4c21)OCO5)OCO3	2000 nM (active)
COc1ccccc1N1CCN(CC(O)COc2cccc3ccccc23)CC1 (centres undefined)	inactive
O=C1N(c2ccccc2)c2ccccc2C1(Cc1ccncc1)Cc1ccncc1	inactive
